The sample as a whole holds a higher share of the strongest signals than the screen did.
Key:
Experiment in all cases: glycan array binding signal (z-score within array); higher = stronger binding
Conditions in all cases: glycan notation: IUPAC condensed, linker removed
Fuc(a1-2)Gal(b1-4)Glc6S = molecular target: Fuc(a1-2)Gal(b1-4)Glc6S
Procedure, shortened: (§1)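 Glycan array data came from 3228 arrays in the Consortium for Functional Glycomics database, and only arrays with an available protein sequence were kept. Glycan names were put into IUPAC-condensed notation, and columns mapping to the same glycan were averaged. The binding signal is a within-array Z-score, averaged across arrays of one protein sequence run at different concentrations or buffers and across linkers. A negative Z-score can be read as non-binding.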

[1] = molecular target: Fuc(a1-2)Gal3S(b1-4)GlcNAc
Procedure, shortened: as §1

[2] = molecular target: Fuc(a1-2)Gal6S(b1-4)Glc6S
Procedure, shortened: as §1

[3] = molecular target: Fuc(a1-2)[Gal(a1-3)]Gal(b1-4)GlcNAc(b1-3)[Fuc(a1-2)[Gal(a1-3)]Gal(b1-4)GlcNAc(b1-6)]GalNAc
Procedure, shortened: as §1

[4] = molecular target: Fuc(a1-3)[Gal(b1-4)]GlcNAc(b1-3)Gal(b1-4)[Fuc(a1-3)]GlcNAc(b1-3)Gal(b1-4)[Fuc(a1-3)]GlcNAc
Procedure, shortened: as §1

[5] = molecular target: Fuc(a1-3)[Gal3S(b1-4)]GlcNAc6S
Procedure, shortened: as §1

Fuc(a1-4)GlcNAc = molecular target: Fuc(a1-4)GlcNAc
Procedure, shortened: as §1

Gal(a1-3)Gal(b1-3)GlcNAc = molecular target: Gal(a1-3)Gal(b1-3)GlcNAc
Procedure, shortened: as §1

[6] = molecular target: Gal(a1-3)Gal(b1-3)[Fuc(a1-4)]GlcNAc(b1-2)Man(a1-3)[Gal(a1-3)Gal(b1-3)[Fuc(a1-4)]GlcNAc(b1-2)Man(a1-6)]Man(b1-4)GlcNAc(b1-4)GlcNAc
Procedure, shortened: as §1

[7] = molecular target: Gal(a1-3)Gal(b1-4)[Fuc(a1-3)]GlcNAc(b1-2)Man(a1-3)[Gal(a1-3)Gal(b1-4)[Fuc(a1-3)]GlcNAc(b1-2)Man(a1-6)]Man(b1-4)GlcNAc(b1-4)GlcNAc
Procedure, shortened: as §1

[8] = molecular target: Gal(a1-3)[Gal(a1-4)]Gal(b1-4)GlcNAc
Procedure, shortened: as §1

[9] = molecular target: Gal(b1-3)GalNAc(b1-3)Gal(a1-4)Gal(b1-4)Glc
Procedure, shortened: as §1

[10] = molecular target: Gal(b1-3)GlcNAc(b1-3)Gal(b1-3)GlcNAc
Procedure, shortened: as §1

[11] = molecular target: Gal(b1-3)GlcNAc(b1-3)Gal(b1-4)GlcNAc(b1-2)Man(a1-3)[Gal(b1-3)GlcNAc(b1-3)Gal(b1-4)GlcNAc(b1-2)Man(a1-6)]Man(b1-4)GlcNAc(b1-4)GlcNAc
Procedure, shortened: as §1

[12] = molecular target: Gal(b1-3)GlcNAc(b1-3)Gal(b1-4)GlcNAc(b1-6)[Gal(b1-3)GlcNAc(b1-3)]Gal(b1-4)Glc
Procedure, shortened: as §1

[13] = molecular target: Gal(b1-3)GlcNAc(b1-6)[Gal(b1-3)]GalNAc
Procedure, shortened: as §1

[14] = molecular target: Gal(b1-3)[Fuc(a1-4)]GlcNAc(b1-2)Man(a1-3)[Gal(b1-3)[Fuc(a1-4)]GlcNAc(b1-2)Man(a1-6)]Man(b1-4)GlcNAc(b1-4)[Fuc(a1-6)]GlcNAc
Procedure, shortened: as §1

[15] = molecular target: Gal(b1-4)GlcNAc(b1-2)Man(a1-6)[Man(a1-3)]Man(b1-4)GlcNAc(b1-4)GlcNAc
Procedure, shortened: as §1

[16] = molecular target: Gal(b1-4)GlcNAc(b1-3)Gal(b1-4)GlcNAc(b1-2)Man(a1-3)[Gal(b1-4)GlcNAc(b1-3)Gal(b1-4)GlcNAc(b1-2)Man(a1-6)]Man(b1-4)GlcNAc(b1-4)GlcNAc
Procedure, shortened: as §1

[17] = molecular target: Gal(b1-4)GlcNAc(b1-3)Gal(b1-4)GlcNAc(b1-2)[Gal(b1-4)GlcNAc(b1-3)Gal(b1-4)GlcNAc(b1-6)]Man(a1-6)[Gal(b1-4)GlcNAc(b1-3)Gal(b1-4)GlcNAc(b1-2)Man(a1-3)]Man(b1-4)GlcNAc(b1-4)[Fuc(a1-6)]GlcNAc
Procedure, shortened: as §1

[18] = molecular target: Gal(b1-4)GlcNAc(b1-3)Gal(b1-4)[Fuc(a1-3)]GlcNAc(b1-3)Gal(b1-4)[Fuc(a1-3)]GlcNAc
Procedure, shortened: as §1

[19] = molecular target: Gal(b1-4)GlcNAc(b1-3)[GlcNAc(b1-6)]Gal(b1-4)GlcNAc
Procedure, shortened: as §1

[20] = molecular target: Gal(b1-4)GlcNAc(b1-6)Gal(b1-4)GlcNAc
Procedure, shortened: as §1

[21] = molecular target: Gal(b1-4)GlcNAc(b1-6)[Gal(b1-3)]GalNAc
Procedure, shortened: as §1

Gal3S(b1-3)GlcNAc = molecular target: Gal3S(b1-3)GlcNAc
Procedure, shortened: as §1

[22] = molecular target: Gal3S(b1-4)[Fuc(a1-3)]Glc6S
Procedure, shortened: as §1

GalNAc(a1-3)Gal = molecular target: GalNAc(a1-3)Gal
Procedure, shortened: as §1

GalNAc(b1-3)GlcNAc = molecular target: GalNAc(b1-3)GlcNAc
Procedure, shortened: as §1

GalNAc(b1-4)GlcNAc = molecular target: GalNAc(b1-4)GlcNAc
Procedure, shortened: as §1

GalNAc6S(b1-4)GlcNAc = molecular target: GalNAc6S(b1-4)GlcNAc
Procedure, shortened: as §1

B1: Thrombomodulin (Mus musculus) (protein)
chain: ALAKLQPTGSQCVEHECFALFQGPATFLDASQACQRLQGHLMTVRSSVAADVISLLLSQSSMDLGPWIGLQLPQGCDDPVHLGPLRGFQWVTGDNHTSYSRWARPNDQTAPLCGPLCVTVSTATEAAPGEPAWEEKPCETETQGFLCEFYFTASC
**Q.** What does the source list for B1?
**A.** glycan array binding signal (z-score) (Fuc(a1-2)Gal(b1-4)Glc6S): 0.107; glycan array binding signal (z-score) [1]: -0.236; glycan array binding signal (z-score) [2]: -0.056; glycan array binding signal (z-score) [3]: 5.4; glycan array binding signal (z-score) [4]: -0.183; glycan array binding signal (z-score) [5]: -0.172; glycan array binding signal (z-score) (Fuc(a1-4)GlcNAc): 3.52; glycan array binding signal (z-score) (Gal(a1-3)Gal(b1-3)GlcNAc): 4.59; glycan array binding signal (z-score) [6]: 0.179; glycan array binding signal (z-score) [7]: 0.955; glycan array binding signal (z-score) [8]: 0.213; glycan array binding signal (z-score) [9]: -0.277; glycan array binding signal (z-score) [10]: 0.083; glycan array binding signal (z-score) [11]: -0.022; glycan array binding signal (z-score) [12]: 0.148; glycan array binding signal (z-score) [13]: -0.267; glycan array binding signal (z-score) [14]: 0.595; glycan array binding signal (z-score) [15]: 0.088; glycan array binding signal (z-score) [16]: 1.25; glycan array binding signal (z-score) [17]: 0.053; glycan array binding signal (z-score) [18]: 0.126; glycan array binding signal (z-score) [19]: -0.029; glycan array binding signal (z-score) [20]: -0.219; glycan array binding signal (z-score) [21]: -0.326; glycan array binding signal (z-score) (Gal3S(b1-3)GlcNAc): -0.007; glycan array binding signal (z-score) [22]: 0.12; glycan array binding signal (z-score) (GalNAc(a1-3)Gal): 0.15; glycan array binding signal (z-score) (GalNAc(b1-3)GlcNAc): -0.37; glycan array binding signal (z-score) (GalNAc(b1-4)GlcNAc): 0.33; glycan array binding signal (z-score) (GalNAc6S(b1-4)GlcNAc): -0.071
